Source: the supplement of paper PMC7411054
Where a name gives a salt, the structure may show the parent alone.

Tests used:
Conditions in all cases: treatment time: 24 h
A549-ACTB-RAB5A [1] = assay: lowest phenotypically active concentration; higher = less potent
How it was run: (§1)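 Four wells per concentration (0.3, 1, 3 or 9 µM) were treated for 24 h in each of fifteen gene-edited reporter lines from A549, HepG2 and WPMY1 cells, then imaged live. After normalising live-cell features to solvent control wells, deviation was defined as ≥3 of 4 wells lying past the 95th percentile of control Euclidean distances. Reproducibility was defined as a median replicate Pearson correlation above the 95th percentile of non-replicates. Both had to hold for phenotypic activity.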

A549-CANX-COX4 [2] = assay: as above
How it was run: as §1

A549-GM130-SQSTM1 [3] = assay: as above
How it was run: as §1

A549-TP53BP1-CLTA [4] = assay: as above
How it was run: as §1

A549-TUBA1B-RELA [5] = assay: as above
How it was run: as §1

A549-ACTB-RAB5A [6] = assay: phenotypically active (imaging signature differs from DMSO and reproducible) at any of 0.3-9 uM (binary (1 = active, 0 = inactive)); higher = active
How it was run: as §1

A549-CANX-COX4 [7] = assay: as above
How it was run: as §1

A549-GM130-SQSTM1 [8] = assay: as above
How it was run: as §1

A549-TP53BP1-CLTA [9] = assay: as above
How it was run: as §1

A549-TUBA1B-RELA [10] = assay: as above
How it was run: as §1

HepG2-ACTB-RAB5A = assay: as above
How it was run: as §1

HepG2-CANX-COX4 = assay: as above
How it was run: as §1

HepG2-GM130-SQSTM1 = assay: as above
How it was run: as §1

HepG2-TP53BP1-CLTA = assay: as above
How it was run: as §1

HepG2-TUBA1B-RELA = assay: as above
How it was run: as §1

WPMY1-ACTB-RAB5A = assay: as above
How it was run: as §1

WPMY1-CANX-COX4 = assay: as above
How it was run: as §1

WPMY1-GM130-SQSTM1 = assay: as above
How it was run: as §1

WPMY1-TP53BP1-CLTA = assay: as above
How it was run: as §1

WPMY1-TUBA1B-RELA = assay: as above
How it was run: as §1

CN1CCC(=C2c3ccccc3CC(=O)c3sccc32)CC1 [ketotifen]
9 µM: lowest phenotypically active concentration (A549-ACTB-RAB5A [1]) | lowest phenotypically active concentration (A549-CANX-COX4 [2]) | lowest phenotypically active concentration (A549-GM130-SQSTM1 [3]) | lowest phenotypically active concentration (A549-TP53BP1-CLTA [4]) | lowest phenotypically active concentration (A549-TUBA1B-RELA [5])
active: phenotypically active (A549-ACTB-RAB5A [6]) 1 | phenotypically active (A549-CANX-COX4 [7]) 1 | phenotypically active (A549-GM130-SQSTM1 [8]) 1 | phenotypically active (A549-TP53BP1-CLTA [9]) 1 | phenotypically active (A549-TUBA1B-RELA [10]) 1 | phenotypically active (HepG2-ACTB-RAB5A) 1 | phenotypically active (HepG2-CANX-COX4) 1 | phenotypically active (HepG2-GM130-SQSTM1) 1 | phenotypically active (HepG2-TP53BP1-CLTA) 1 | phenotypically active (HepG2-TUBA1B-RELA) 1 | phenotypically active (WPMY1-ACTB-RAB5A) 1 | phenotypically active (WPMY1-CANX-COX4) 1 | phenotypically active (WPMY1-GM130-SQSTM1) 1 | phenotypically active (WPMY1-TP53BP1-CLTA) 1 | phenotypically active (WPMY1-TUBA1B-RELA) 1

CC(C)n1nc(-c2cc3cc(O)ccc3[nH]2)c2c(N)ncnc21
active: phenotypically active (A549-ACTB-RAB5A [6]) 1 | phenotypically active (A549-CANX-COX4 [7]) 1 | phenotypically active (A549-GM130-SQSTM1 [8]) 1 | phenotypically active (A549-TP53BP1-CLTA [9]) 1 | phenotypically active (A549-TUBA1B-RELA [10]) 1 | phenotypically active (HepG2-ACTB-RAB5A) 1 | phenotypically active (HepG2-CANX-COX4) 1 | phenotypically active (HepG2-GM130-SQSTM1) 1 | phenotypically active (HepG2-TP53BP1-CLTA) 1 | phenotypically active (HepG2-TUBA1B-RELA) 1 | phenotypically active (WPMY1-ACTB-RAB5A) 1 | phenotypically active (WPMY1-CANX-COX4) 1 | phenotypically active (WPMY1-GM130-SQSTM1) 1 | phenotypically active (WPMY1-TP53BP1-CLTA) 1 | phenotypically active (WPMY1-TUBA1B-RELA) 1
1 µM: lowest phenotypically active concentration (A549-ACTB-RAB5A [1]) | lowest phenotypically active concentration (A549-CANX-COX4 [2]) | lowest phenotypically active concentration (A549-GM130-SQSTM1 [3]) | lowest phenotypically active concentration (A549-TP53BP1-CLTA [4]) | lowest phenotypically active concentration (A549-TUBA1B-RELA [5])

Cc1ccc(NC(=O)CCCCCC(=O)Nc2ccccc2N)cc1
active: phenotypically active (A549-ACTB-RAB5A [6]) 1 | phenotypically active (A549-CANX-COX4 [7]) 1 | phenotypically active (A549-GM130-SQSTM1 [8]) 1 | phenotypically active (A549-TP53BP1-CLTA [9]) 1 | phenotypically active (A549-TUBA1B-RELA [10]) 1 | phenotypically active (HepG2-ACTB-RAB5A) 1 | phenotypically active (HepG2-CANX-COX4) 1 | phenotypically active (HepG2-GM130-SQSTM1) 1 | phenotypically active (HepG2-TP53BP1-CLTA) 1 | phenotypically active (HepG2-TUBA1B-RELA) 1 | phenotypically active (WPMY1-ACTB-RAB5A) 1 | phenotypically active (WPMY1-CANX-COX4) 1 | phenotypically active (WPMY1-GM130-SQSTM1) 1 | phenotypically active (WPMY1-TP53BP1-CLTA) 1 | phenotypically active (WPMY1-TUBA1B-RELA) 1
1 µM: lowest phenotypically active concentration (A549-ACTB-RAB5A [1]) | lowest phenotypically active concentration (A549-GM130-SQSTM1 [3])
3 µM: lowest phenotypically active concentration (A549-CANX-COX4 [2]) | lowest phenotypically active concentration (A549-TP53BP1-CLTA [4]) | lowest phenotypically active concentration (A549-TUBA1B-RELA [5])

CC1=C(C(=O)Nc2cc3cn[nH]c3cc2F)C(c2ccc(C(F)(F)F)cc2)CC(=O)N1 (stereo not given)
1 µM: lowest phenotypically active concentration (A549-CANX-COX4 [2]) | lowest phenotypically active concentration (A549-GM130-SQSTM1 [3])
≤ 0.3 µM: lowest phenotypically active concentration (A549-ACTB-RAB5A [1]) | lowest phenotypically active concentration (A549-TP53BP1-CLTA [4]) | lowest phenotypically active concentration (A549-TUBA1B-RELA [5])
active: phenotypically active (A549-ACTB-RAB5A [6]) 1 | phenotypically active (A549-CANX-COX4 [7]) 1 | phenotypically active (A549-GM130-SQSTM1 [8]) 1 | phenotypically active (A549-TP53BP1-CLTA [9]) 1 | phenotypically active (A549-TUBA1B-RELA [10]) 1 | phenotypically active (HepG2-ACTB-RAB5A) 1 | phenotypically active (HepG2-CANX-COX4) 1 | phenotypically active (HepG2-GM130-SQSTM1) 1 | phenotypically active (HepG2-TP53BP1-CLTA) 1 | phenotypically active (HepG2-TUBA1B-RELA) 1 | phenotypically active (WPMY1-ACTB-RAB5A) 1 | phenotypically active (WPMY1-CANX-COX4) 1 | phenotypically active (WPMY1-GM130-SQSTM1) 1 | phenotypically active (WPMY1-TP53BP1-CLTA) 1 | phenotypically active (WPMY1-TUBA1B-RELA) 1

COc1cc2nc(N3CCCN(C)CC3)nc(NC3CCN(Cc4ccccc4)CC3)c2cc1OC
1 µM: lowest phenotypically active concentration (A549-CANX-COX4 [2]) | lowest phenotypically active concentration (A549-TP53BP1-CLTA [4])
≤ 0.3 µM: lowest phenotypically active concentration (A549-ACTB-RAB5A [1]) | lowest phenotypically active concentration (A549-GM130-SQSTM1 [3]) | lowest phenotypically active concentration (A549-TUBA1B-RELA [5])
active: phenotypically active (A549-ACTB-RAB5A [6]) 1 | phenotypically active (A549-CANX-COX4 [7]) 1 | phenotypically active (A549-GM130-SQSTM1 [8]) 1 | phenotypically active (A549-TP53BP1-CLTA [9]) 1 | phenotypically active (A549-TUBA1B-RELA [10]) 1 | phenotypically active (HepG2-ACTB-RAB5A) 1 | phenotypically active (HepG2-CANX-COX4) 1 | phenotypically active (HepG2-GM130-SQSTM1) 1 | phenotypically active (HepG2-TP53BP1-CLTA) 1 | phenotypically active (HepG2-TUBA1B-RELA) 1 | phenotypically active (WPMY1-ACTB-RAB5A) 1 | phenotypically active (WPMY1-CANX-COX4) 1 | phenotypically active (WPMY1-GM130-SQSTM1) 1 | phenotypically active (WPMY1-TP53BP1-CLTA) 1 | phenotypically active (WPMY1-TUBA1B-RELA) 1

C[C@@H](CN1CCC(n2c(=O)[nH]c3cc(Cl)ccc32)CC1)NC(=O)c1ccc2ccccc2c1
9 µM: lowest phenotypically active concentration (A549-CANX-COX4 [2]) | lowest phenotypically active concentration (A549-TP53BP1-CLTA [4])
active: phenotypically active (A549-ACTB-RAB5A [6]) 1 | phenotypically active (A549-CANX-COX4 [7]) 1 | phenotypically active (A549-GM130-SQSTM1 [8]) 1 | phenotypically active (A549-TP53BP1-CLTA [9]) 1 | phenotypically active (A549-TUBA1B-RELA [10]) 1 | phenotypically active (HepG2-ACTB-RAB5A) 1 | phenotypically active (HepG2-CANX-COX4) 1 | phenotypically active (HepG2-GM130-SQSTM1) 1 | phenotypically active (HepG2-TP53BP1-CLTA) 1 | phenotypically active (HepG2-TUBA1B-RELA) 1 | phenotypically active (WPMY1-ACTB-RAB5A) 1 | phenotypically active (WPMY1-CANX-COX4) 1 | phenotypically active (WPMY1-GM130-SQSTM1) 1 | phenotypically active (WPMY1-TP53BP1-CLTA) 1 | phenotypically active (WPMY1-TUBA1B-RELA) 1
3 µM: lowest phenotypically active concentration (A549-ACTB-RAB5A [1]) | lowest phenotypically active concentration (A549-GM130-SQSTM1 [3]) | lowest phenotypically active concentration (A549-TUBA1B-RELA [5])

Cc1cn(CCN2CCN(c3ccccc3-c3cc(C#N)cc(C(=O)NCCCN4CCCC4)c3)CC2)c2ccccc12
3 µM: lowest phenotypically active concentration (A549-CANX-COX4 [2]) | lowest phenotypically active concentration (A549-TP53BP1-CLTA [4])
1 µM: lowest phenotypically active concentration (A549-ACTB-RAB5A [1]) | lowest phenotypically active concentration (A549-GM130-SQSTM1 [3]) | lowest phenotypically active concentration (A549-TUBA1B-RELA [5])
active: phenotypically active (A549-ACTB-RAB5A [6]) 1 | phenotypically active (A549-CANX-COX4 [7]) 1 | phenotypically active (A549-GM130-SQSTM1 [8]) 1 | phenotypically active (A549-TP53BP1-CLTA [9]) 1 | phenotypically active (A549-TUBA1B-RELA [10]) 1 | phenotypically active (HepG2-ACTB-RAB5A) 1 | phenotypically active (HepG2-CANX-COX4) 1 | phenotypically active (HepG2-GM130-SQSTM1) 1 | phenotypically active (HepG2-TP53BP1-CLTA) 1 | phenotypically active (HepG2-TUBA1B-RELA) 1 | phenotypically active (WPMY1-ACTB-RAB5A) 1 | phenotypically active (WPMY1-CANX-COX4) 1 | phenotypically active (WPMY1-GM130-SQSTM1) 1 | phenotypically active (WPMY1-TP53BP1-CLTA) 1 | phenotypically active (WPMY1-TUBA1B-RELA) 1

CC(C)(N)c1cc(C(=O)N[C@@H]2CCc3ccc(OC4=C5CCC(=O)N=C5NC=C4)cc3C2)cc(C(F)(F)F)c1 [ML 786 dihydrochloride]
1 µM: lowest phenotypically active concentration (A549-ACTB-RAB5A [1]) | lowest phenotypically active concentration (A549-CANX-COX4 [2]) | lowest phenotypically active concentration (A549-GM130-SQSTM1 [3]) | lowest phenotypically active concentration (A549-TUBA1B-RELA [5])
3 µM: lowest phenotypically active concentration (A549-TP53BP1-CLTA [4])
active: phenotypically active (A549-ACTB-RAB5A [6]) 1 | phenotypically active (A549-CANX-COX4 [7]) 1 | phenotypically active (A549-GM130-SQSTM1 [8]) 1 | phenotypically active (A549-TP53BP1-CLTA [9]) 1 | phenotypically active (A549-TUBA1B-RELA [10]) 1 | phenotypically active (HepG2-ACTB-RAB5A) 1 | phenotypically active (HepG2-CANX-COX4) 1 | phenotypically active (HepG2-GM130-SQSTM1) 1 | phenotypically active (HepG2-TP53BP1-CLTA) 1 | phenotypically active (HepG2-TUBA1B-RELA) 1 | phenotypically active (WPMY1-ACTB-RAB5A) 1 | phenotypically active (WPMY1-CANX-COX4) 1 | phenotypically active (WPMY1-GM130-SQSTM1) 1 | phenotypically active (WPMY1-TP53BP1-CLTA) 1 | phenotypically active (WPMY1-TUBA1B-RELA) 1
